# From PubChem
# CF NFkB block: blocks PAF-induced NF-kB reporter in cystic fibrosis cells | 0.86% of 360,000 active | AID 588850 | inhibition, % at 5 µM | KKLEB NF-kB-GFP reporter, GFP fluorescence overnight;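 active = at least 50% inhibition at 5 µM, scaled per plate between neutral and stimulator controls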;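 also: PAF is a Pseudomonas aeruginosa culture filtrate used as stimulus; plate controls were PAF-stimulated DMSO wells for no effect and unstimulated DMSO wells for full effect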
# EWS-Fli inh: EWS/Fli transcriptional activity inhibition | 0.67% of 350,000 active | inhibition, % at 12.6 µM | A673 NR0B1-luciferase reporter, viability-normalised;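 active = mean inhibition of at least 50% after viability correction, with every replicate also passing that limit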;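 also: firefly luciferase signal divided by Alamar Blue viability fluorescence both relative to DMSO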
# PAX8 inh HTS: PAX8 transcriptional activity inhibition; RMG-I TPO-luciferase reporter, SteadyGlo, 24 h; inhibition, % at 12.6 µM; 1.2% of 360,000 active; AID 652154;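 active = mean replicate inhibition at least 60% with every replicate also reaching 60%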;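 also: luciferase light reporting Pax8 driven TPO promoter activity; plate controls were median of neutral control wells for no effect and mitoxantrone controls for full effect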
# HIF-2a block: HIF-2a inhibition; 786-0 RCC cells HIF-2a reporter, luciferase luminescence, overnight; inhibition, % at 18.8 µM; 0.72% of 360,000 active; AID 624352;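 active = inhibition of the luminescence signal of 40% or more relative to plate controls, in a single-dose primary screen at 18.75 µM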
# KKLEB cytotox: reduces viability of KKLEB cystic fibrosis airway cells | KKLEB CF airway cells viability, ATPlite luminescence, overnight; active compounds read low; cells stimulated with P. aeruginosa culture filtrate | activity change (cytotoxicity), % at 5 µM | 0.36% of 360,000 active | AID 602141;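 active = corrected activity change at or below -50% at 5 µM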
# CF NFkB inh conf: confirmation of cystic fibrosis induced NF-kB inhibitors; KKLEB CF airway cells, PAF-induced NF-kB-GFP fluorescence, overnight; inhibition, % at 5 µM; shares compounds with CF NFkB block; 64% of 1,300 active; in the data active = inhibition above about 40%;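 also: stimulus PAF is a Pseudomonas aeruginosa filtrate and not platelet activating factor; plate controls were DMSO wells with stimulus for no effect and unstimulated DMSO wells for full effect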
# * marks the source's active call; other numbers are inactive results; nt = no result shown. A selection: hits, their analogues and other compounds. The true share with any hit is near 2.1%.
SMILES,CF NFkB block,EWS-Fli inh,PAX8 inh HTS,HIF-2a block,KKLEB cytotox,CF NFkB inh conf
CCC(CO)Oc1cc(NCc2ccc(C(C)(C)C)cc2)c2ncn(C(C)C)c2c1 (stereo not given),51*,8,27,20,1,29
CC1Cc2ccccc2N1c1ncnc2nc[nH]c12 (stereo not given),65*,nt,nt,-87,1,87*
O=C(c1ccc(O)c(Br)c1)c1cc(Br)ccc1O,66*,-4,-14,-2,8,61*
COc1ccccc1-c1cc(NC=O)c2ncc(-c3ccc(F)cc3)n2c1,67*,8,20,-16,-24,54*
O=C(Nc1cccc(N2C(=O)C=CC2=O)c1)c1cccs1,40,28,66*,9,1,nt
CNc1cncc(-c2ccc(OC)c(OC)c2)n1,56*,-10,-39,9,-10,39
COc1ccc(S(=O)(=O)N2C[C@@H](O)COC[C@@H]3O[C@@H](CC(=O)NCc4ccc(Cl)c(Cl)c4)CC[C@H]32)cc1,nt,6,25,nt,nt,nt
C=C1C(=O)[C@]23C[C@H]1CC[C@H]2[C@]1(C)[C@@H](OC(C)=O)CC[C@@](C)(C(=O)O)[C@H]1C[C@@H]3OC(C)=O,62*,10,86*,-26,1,17
COc1ccc(CN(C)C[C@H]2Oc3ccc(NC(=O)Nc4ccc5c(c4)OCO5)cc3C(=O)N([C@@H](C)CO)C[C@@H]2C)cc1,nt,-4,nt,nt,nt,nt
CC(C)c1ccc(OCC(=O)NNC(=S)NC(=O)c2ccco2)c(Br)c1,-12,nt,-12,-11,-11,nt
COc1ccc2[nH]c3c(c2c1)CCN1C(=O)C(CC(=O)NCCC2=CCCCC2)C[C@H](C(=O)N2CCCCC2)[C@@]31CCc1ccccc1 (stereo not given in full),56*,-1,8,2,-49,81*
CCC(=O)N[C@H]1CC[C@@H](CC(=O)OC)O[C@@H]1CO,nt,-11,-2,nt,nt,nt
COCC(=O)N1CCC2(CC1)CN[C@@H](CO)c1c2c2ccc(OC)cc2n1C,nt,-6,-34,nt,nt,nt
CC[C@H](CO)Nc1nc(Nc2cccc(Cl)c2)c2ncn(C(C)C)c2n1,68*,4,78*,-5,-20,92*
Cc1c(CCNC=O)cc(C)c2c3c(oc12)CCCC3,58*,-69,-96,-272,-12,19
CCOc1ccccc1N1CCN(c2nc3ccccc3nc2C(C#N)C(=O)OC)CC1 (stereo not given),90*,nt,nt,22,-7,47*
CC(C)C#Cc1cnc2c(c1)C(=O)N([C@@H](C)CO)C[C@H](C)[C@@H](CN(C)C(=O)c1cccc(F)c1)O2,nt,-16,nt,nt,nt,nt
CC(C)CC#Cc1cnc2c(c1)C(=O)N([C@H](C)CO)C[C@H](C)[C@@H](CN(C)C(=O)CC1CC1)O2,nt,4,nt,nt,nt,nt
CCOc1ccc(CNC(=O)c2ccc(Sc3ccc(Cl)cc3)c(NC(C)=O)c2)cc1,-4,nt,7,26,-1,nt
Cc1cc(C)c(O)c(CN(C)Cc2cc(Cl)cc(Cl)c2O)c1,60*,-12,-2,16,-27,75*
CN(C)c1ccc(Nc2ncnc3ccc(Br)cc23)cc1,73*,-43,-77,-14,-10,93*
CC(=O)Nc1ccc(S(=O)(=O)N2c3ccccc3C(C)=CC2(C)C)cc1,54*,34,59,34,-17,65*
O=C(NCC[C@H]1CC[C@H](NC(=O)c2cccnc2)[C@@H](CO)O1)Nc1ccc(C(F)(F)F)cc1,nt,-18,5,nt,nt,nt
CN(C)S(=O)(=O)c1cccc(-c2nn(-c3ccccc3)cc2/C=C(\C#N)c2nc3ccccc3[nH]2)c1,1,nt,13,19,-25,nt
CCOC(=O)/C=c1/s/c(=C\c2c(OC)ccc3ccccc23)c(=O)n1CC(=O)NCC1CCCO1 (stereo not given),54*,41,nt,7,-33,65*
SMILES,CF NFkB block,EWS-Fli inh,PAX8 inh HTS,HIF-2a block,KKLEB cytotox,CF NFkB inh conf
C[C@H](NC(=O)C[C@H]1C[C@@H]2c3cc(NC(=O)C4CCC4)ccc3O[C@@H]2[C@H](CO)O1)c1ccccc1,nt,2,1,nt,nt,nt
O=C(C1CCCC1)N1CCCCN2[C@@H](CO)[C@@H](c3ccc(-c4cccc(F)c4)cc3)[C@@H]2C1,nt,0,-11,nt,nt,nt
COCC(=O)Nc1ccc2c(c1)OC[C@@H](C)N(CCC(F)(F)F)C[C@@H](C)[C@H](OC)CN(C)C2=O,nt,0,-1,nt,nt,nt
O=C(N[C@@H]1CC[C@@H](CC(=O)N2CCc3ccccc3C2)O[C@H]1CO)C1CCOCC1,nt,3,-11,nt,nt,nt
CCn1c(Oc2ccccc2F)nc2c1c(=O)n(C)c(=O)n2C,56*,-3,-4,21,-4,83*
C[C@@H]1CCCCO[C@@H](CN(C)C(=O)CCC(F)(F)F)[C@@H](C)CN([C@H](C)CO)C(=O)c2cc(NC(=O)c3ccccc3)ccc2O1,nt,-11,-19,nt,nt,nt
CCC(=O)N1CC2(C1)[C@H](c1ccc(-c3cccc(F)c3)cc1)[C@H](CO)N2CC1CC1,nt,0,11,nt,nt,nt
O=c1[nH]nc(Sc2ncnc3sccc23)n1CCc1ccccc1,54*,nt,83*,29,-21,45*
COCCn1c(C)cc(C(=O)COC(=O)c2cccnc2SC)c1C,-10,-94,-103,-179,-6,nt
COc1cc(C2c3cc4c(cc3C3OC(=O)C2C3CO)OCO4)cc(OC)c1OC (stereo not given),53*,38,76*,24,-37,75*
CCOC(=O)c1ccc(Nc2ncnc3ccc(C)cc23)cc1,31,nt,nt,23,-3,nt
CN1CCN(C(=O)C[C@@H]2C[C@H]3c4cc(NS(=O)(=O)c5ccc(F)cc5)ccc4O[C@H]3[C@@H](CO)O2)CC1,nt,1,6,nt,nt,nt
Clc1cccc(Nc2ncnc3ccc(Br)cc23)c1,69*,4,nt,23,-41,58*
Clc1cccc(Nc2nc(-c3ccncc3)nc3ccccc23)c1,64*,38,-1,8,-42,-40
CO[C@H]1CN(C)C(=O)c2cc(NC(=O)NC3CCCC3)ccc2OC[C@@H](C)NC[C@@H]1C,nt,-4,nt,nt,nt,nt
C[C@H]1CN([C@@H](C)CO)C(=O)c2cc(-c3ccccc3)cnc2O[C@@H]1CN(C)C(=O)Cc1ccccn1,nt,-8,nt,nt,nt,nt
CCOC(=O)N1CCN(c2ncnc3scc(-c4ccc(Cl)cc4)c23)CC1,29,nt,nt,1,-10,nt
C[C@@H]1CCCCO[C@H](CN(C)C(=O)Nc2cccc3ccccc23)[C@@H](C)CN([C@H](C)CO)C(=O)c2cc(NS(=O)(=O)c3ccc(Cl)cc3)ccc2O1,nt,7,7,nt,nt,nt
O=C1COc2ccc(C(=O)CSc3nc4ccccc4c(=O)n3-c3ccc(Cl)c(Cl)c3)cc2N1,55*,35,13,9,-48,-2
CCC(=O)N1[C@H](CO)[C@@H](c2ccc(-c3cccc(F)c3)cc2)[C@@H]1CN(C)C(C)=O,nt,6,-2,nt,nt,nt
O=C(Nc1cccc(-c2cnc3ccccc3n2)c1)c1cccc(NC(=O)c2ccco2)c1,67*,nt,72*,-69,-10,108*
